Assay results published in the supplement of paper PMC6555819.

How the values were obtained:
Experiment in all cases: PBM binding z-score (relative to random genomic background probes); higher = stronger binding; sequences stand for … in GC…GCGATTGACAGCGTAGAATGAAGG
[1] = system: FXR:RXRa (NR concentration 270 nM, RXRa partner concentration 90 nM)
In short: (§1)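 The probes on custom Agilent 4×180K protein-binding microarrays were double-stranded, with 34-nt variable regions bearing direct-repeat seeds, single-nucleotide variants, half-site ablations and random human genomic background sequences. Incubation lasted 1 h with ligand-free nuclear receptor dimers in PBS pH 7.4, 2% milk, 0.02% Triton X-100, 1 mM DTT, 0.2 mg/mL BSA and 0.4 mg/ml salmon testes DNA. Antibodies against each partner (one per run) detected bound dimers, and fluorescence scans were regression-normalized. Binding z-scores take the random background probes as reference.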

[2] = system: LXRa:RXRa (NR concentration 270 nM, RXRa partner concentration 90 nM)
In short: as §1

[3] = system: LXRa homodimer (NR concentration 270 nM)
In short: as §1

[4] = system: LXRb:RXRa (NR concentration 270 nM, RXRa partner concentration 90 nM)
In short: as §1

[5] = system: LXRb homodimer (NR concentration 270 nM)
In short: as §1

[6] = system: PPARa:RXRa (NR concentration 270 nM, RXRa partner concentration 90 nM)
In short: as §1

[7] = system: PPARg:RXRa (NR concentration 180 nM, RXRa partner concentration 90 nM)
In short: as §1

[8] = system: PPARg:RXRa 270nM:90nM, anti-RXR (NR concentration 270 nM, RXRa partner concentration 90 nM)
In short: as §1

[9] = system: PPARg:RXRa 30nM:10nM, anti-RXR (NR concentration 30 nM, RXRa partner concentration 10 nM)
In short: as §1

[10] = system: PPARg:RXRa 90nM:30nM, anti-RXR (NR concentration 90 nM, RXRa partner concentration 30 nM)
In short: as §1

[11] = system: PPARg:RXRa DBDmut IVT, anti-RXR (DBD mutation: RXRa K156A/R161A, NR concentration 270 nM, RXRa partner concentration 90 nM)
In short: as §1

[12] = system: PPARg:RXRa IVT, anti-PPARg (NR concentration 270 nM, RXRa partner concentration 90 nM)
In short: as §1

[13] = system: PPARg DBDmut:RXRa IVT, anti-PPARg (DBD mutation: PPARg1 K132A/R137A, NR concentration 270 nM, RXRa partner concentration 90 nM)
In short: as §1

[14] = system: PPARg DBDmut IVT, anti-PPARg (DBD mutation: PPARg1 K132A/R137A, NR concentration 270 nM)
In short: as §1

[15] = system: PPARg homodimer (NR concentration 180 nM)
In short: as §1

[16] = system: PXR:RXRa (NR concentration 270 nM, RXRa partner concentration 90 nM)
In short: as §1

[17] = system: PXR homodimer (NR concentration 270 nM)
In short: as §1

[18] = system: RARa:RXR (NR concentration 270 nM, RXRa partner concentration 90 nM)
In short: as §1

[19] = system: RARa homodimer (NR concentration 270 nM)
In short: as §1

[20] = system: RARb:RXRa (NR concentration 270 nM, RXRa partner concentration 90 nM)
In short: as §1

Sequence | PBM binding z-score [1] | PBM binding z-score [2] | PBM binding z-score [3] | PBM binding z-score [4] | PBM binding z-score [5] | PBM binding z-score [6] | PBM binding z-score [7] | PBM binding z-score [8] | PBM binding z-score [9] | PBM binding z-score [10] | PBM binding z-score [11] | PBM binding z-score [12] | PBM binding z-score [13] | PBM binding z-score [14] | PBM binding z-score [15] | PBM binding z-score [16] | PBM binding z-score [17] | PBM binding z-score [18] | PBM binding z-score [19] | PBM binding z-score [20]
ACTAGCAGGCCAAGTTTGGGTCACTGAAACAAAG | 0.428 | 0.0569 | -0.409 | 0.671 | -0.515 | 1.52 | 0.0239 | 0.587 | -0.227 | -0.112 | 0.913 | 1.45 | -0.659 | -0.796 | 0.506 | 0.641 | -0.0145 | 1.25 | -0.321 | 2
CAAACTAGGTCAAAGATCAAAGTCGAGCCAACCA | 4.71 | 3.87 | 0.503 | 3.15 | 0.553 | 6.47 | 11.6 | 9.58 | 9.42 | 10.6 | 8.07 | 8.58 | 1.49 | 0.885 | 1.76 | 2.81 | 0.46 | 4.42 | 0.53 | 3.99
TCTTGTTGATCAACAGGAGGTTAAGAAAGATCGA | -0.388 | 1.08 | 0.0425 | 0.962 | -0.0113 | 1.21 | -0.165 | 1.01 | 2.18 | 2.1 | 0.718 | 0.445 | 1.15 | 0.996 | -0.401 | 0.703 | -0.344 | 0.688 | -0.505 | 0.432
AGAACGAGGGCAATGAGTTGATAGTACGGGTGGC | 0.224 | 0.29 | -0.524 | -0.18 | -0.473 | 1.56 | 1.5 | 0.768 | 0.0705 | 0.415 | 3.34 | 2.4 | -0.466 | 0.0133 | 0.221 | 2 | 6.24 | 0.19 | -0.58 | 2.11
TCTTGTAGATCAACGGTTAAGAAAGCCGAAGCCT | 0.513 | 0.28 | -0.0283 | 0.131 | -0.0358 | 1.14 | 0.464 | 2.61 | 3.23 | 3.03 | 1.73 | 0.568 | 0.699 | 0.541 | 0.0861 | 0.292 | -0.149 | 0.701 | 0.15 | 0.235
AGTCAAAGTCCATCTAGGTAACGTAAGATATGCT | 0.0265 | -0.375 | 0.0157 | -0.0801 | -0.0793 | 0.13 | 0.685 | 0.325 | 0.277 | 0.00564 | 0.353 | 2.15 | 1.24 | 0.675 | -0.173 | -0.246 | 0.131 | 0.0232 | 0.0654 | 1.37
